Data: the supplement of paper PMC12636033
± gives the standard deviation of the averaged measurements. Over roughly 33,000 sequences, “E-score (rank enrichment, -0.5 to 0.5)” has its median near -0.0043; the highest 2% begin near 0.24. What follows is part of a selection rich in the highest values, with near analogues and random picks from the rest.

test system: 2Sp-muMax20 (muMax20 with two 2,6-bis(methyl)pyridine Cys staples); assay: PBM 8-mer E-score (E-score (rank enrichment, -0.5 to 0.5)); higher = stronger preferential binding
Description: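 Protein binding microarray (universal PBM chip covering all 10-mers in fixed probe flanks) with chemically synthesized human Max(13-93) bHLH-LZ analogs (not full-length Max) bearing noncanonical residues (hArg, Tha, Aib, Nle at 65) and aromatic Cys staples. Read-out per 8-mer (and its reverse complement): E-score (rank-based enrichment, -0.5 to 0.5) and Z-score of median probe intensity.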

Row | Sequence | PBM 8-mer E-score
1 | TTCCCCAA | 0.173 ± 0.06
2 | GCTTTTCA | 0.0545 ± 0.063
3 | TAACGAAA | 0.0771 ± 0.12
4 | AAATACGT | 0.112 ± 0.06
5 | ACCTCCAG | -0.161 ± 0.079
6 | AGGACAAT | 0.0666 ± 0.068
7 | CGCGTGCA | 0.263 ± 0.035
8 | CAAATGGG | 0.236 ± 0.052
9 | CGTTTATC | -0.0397 ± 0.011
10 | CATTTCAC | 0.0886 ± 0.049
11 | AGTCACGC | 0.26 ± 0.037
12 | GGGAATGA | 0.26 ± 0.057
13 | CGTTATGC | 0.177 ± 0.027
14 | CAAGGACC | -0.223 ± 0.048
15 | AAATAGAT | 0.227 ± 0.023
16 | AACTGTAT | 0.104 ± 0.043
17 | GCACGTAC | 0.0252 ± 0.017
18 | ACGGAGTC | -0.0911 ± 0.056
19 | CTGCATTC | -0.000675 ± 0.052
20 | GATAATGA | 0.00488 ± 0.095
21 | CCCCTCCA | 0.236 ± 0.033
22 | GTCATATA | 0.207 ± 0.099
23 | CATGCTTA | 0.223 ± 0.018
24 | TAGACCCA | 0.282 ± 0.061
25 | ACATGCAC | 0.0958 ± 0.01

Row | Sequence | PBM 8-mer E-score
26 | ATCATATA | 0.254 ± 0.041
27 | GCCCCACC | 0.237 ± 0.039
28 | AAACATGT | 0.287 ± 0.008
29 | CGTCTTTA | 0.0497 ± 0.034
30 | AAATATTG | 0.075 ± 0.0023
31 | AATTGATA | 0.252 ± 0.025
32 | CATGCAGG | 0.0699 ± 0.036
33 | TCGGAGAA | -0.136 ± 0.017
34 | GAACGAAC | -0.022 ± 0.033
35 | GCAGCGAA | -0.157 ± 0.066
36 | CCTCGCGC | -0.0606 ± 0.077
37 | AATCTAAA | 0.0534 ± 0.04
38 | ATTATAAT | 0.169 ± 0.1
39 | CATCTTGA | 0.00562 ± 0.03
40 | GTGGGGAA | 0.277 ± 0.027
41 | CTCACCAC | 0.0921 ± 0.082
42 | AGTGGGGG | -0.0461 ± 0.0062
43 | AGAGCTAA | -0.0564 ± 0.081
44 | AAAAGCGC | 0.236 ± 0.064
45 | ACTCCGGA | 0.0232 ± 0.032
46 | CGGCTCAG | -0.245 ± 0.011
47 | CGCCCACG | -0.0323 ± 0.074
48 | AACAGGAA | -0.0894 ± 0.071
49 | ATTAGAAT | 0.248 ± 0.033
50 | AATCACGC | 0.193 ± 0.015

Row | Sequence | PBM 8-mer E-score
51 | ATGCCTAG | 0.0159 ± 0.081
52 | AGATAGCA | 0.137 ± 0.011
53 | CTGTAATC | 0.0629 ± 0.045
54 | AAAATCAG | 0.0292 ± 0.03
55 | TGTACACA | 0.283 ± 0.012
56 | ATATTTCC | 0.0705 ± 0.11
57 | CCAATGGG | -0.162 ± 0.09
58 | CTACGTAA | 0.0719 ± 0.058
59 | TACATGTA | 0.265 ± 0.051
60 | GACCTGCC | -0.149 ± 0.014
61 | ATTGCATC | 0.134 ± 0.014
62 | GAACAAAC | 0.046 ± 0.051
63 | GTCGCGAA | -0.143 ± 0.017
64 | AAGGCCTT | 0.293 ± 0.052
65 | CCATCGAA | -0.00649 ± 0.052
66 | CCATAATA | 0.161 ± 0.054
67 | CACGCGAC | 0.277 ± 0.013
68 | CTTGTATC | 0.141 ± 0.019
69 | TCACAAAA | 0.0933 ± 0.021
70 | CCCCCTCC | -0.0372 ± 0.049
71 | CCCGTACG | -0.0914 ± 0.052
72 | ATTATAAC | 0.247 ± 0.041
73 | GAGTCTAC | -0.125 ± 0.044
74 | AGCATGCA | 0.301 ± 0.023
75 | ACCTGGTA | -0.129 ± 0.0054

Row | Sequence | PBM 8-mer E-score
76 | ATAGTATC | 0.0888 ± 0.11
77 | ATTAGAAA | -0.0714 ± 0.083
78 | TACATAAA | 0.229 ± 0.018
79 | CAGCCCCC | -0.165 ± 0.099
80 | CCATATCA | 0.114 ± 0.071
81 | GAATGTGA | 0.00134 ± 0.14
82 | CAGCGGCC | -0.156 ± 0.048
83 | ATGAGGGA | 0.0977 ± 0.073
84 | AACGCCCT | -0.0766 ± 0.052
85 | TGTTCCAA | -0.0197 ± 0.029
86 | CTCACGTC | -0.00269 ± 0.06
87 | AATATAGC | 0.168 ± 0.047
88 | CCTTATTA | 0.28 ± 0.003
89 | AAGCCATT | -0.0452 ± 0.016
90 | CGAATTTA | 0.131 ± 0.035
91 | AAGGCGAG | -0.114 ± 0.11
92 | GGCCGTAC | 0.0557 ± 0.032
93 | ATATCTTC | 0.294 ± 0.022
94 | GAGCTATC | 0.0105 ± 0.011
95 | TGGAACCA | -0.0848 ± 0.06
96 | CACGCTCG | 0.245 ± 0.0082
97 | CCGTCGGC | -0.232 ± 0.016
98 | AAGCGCTA | 0.0638 ± 0.1
99 | ACATGTAC | 0.311 ± 0.0047
100 | CCACCCCC | -0.0899 ± 0.002

Row | Sequence | PBM 8-mer E-score
101 | AACGTGCC | 0.0275 ± 0.036
102 | AATTAAGA | 0.214 ± 0.0075
103 | ACCCACGC | 0.138 ± 0.023
104 | AATGTTGA | -0.0129 ± 0.047
105 | ACTATAAT | 0.1911 ± 0.00057
106 | ATGCTTTA | 0.138 ± 0.081
107 | ACAATACA | 0.0638 ± 0.061
108 | GCCATGTA | 0.0368 ± 0.0029
109 | ACGGCTAA | -0.0509 ± 0.014
110 | GCTGACCA | -0.0567 ± 0.026
111 | AATATTAT | 0.246 ± 0.036
112 | AGGAATAA | 0.0163 ± 0.077
113 | CACAGGGC | -0.258 ± 0.027
114 | AATCAACC | 0.157 ± 0.047
115 | ATTTACGA | 0.0937 ± 0.12
116 | ATTGTCTG | 0.0837 ± 0.039
117 | GTGCGTAA | 0.0529 ± 0.0043
118 | CAGCGATC | -0.158 ± 0.022
119 | ATATTATG | 0.274 ± 0.083
120 | TCGTCCAA | -0.0225 ± 0.01
121 | AAGATCTG | 0.0472 ± 0.038
122 | CTTAATGC | 0.25 ± 0.014
123 | CAACTCGA | -0.0837 ± 0.0059
124 | GCAGATCC | -0.0702 ± 0.063
125 | ATATATGC | 0.251 ± 0.052

Row | Sequence | PBM 8-mer E-score
126 | ACGTGTAG | 0.0238 ± 0.1
127 | ACTCACTG | 0.0171 ± 0.1
128 | TATTCTAA | 0.246 ± 0.003
129 | CTTACTAC | 0.122 ± 0.0036
130 | TCCCTTCA | 0.107 ± 0.057
131 | CACTGACA | -0.147 ± 0.062
132 | ACAAAGCT | 0.00391 ± 0.011
133 | ACCCCACA | 0.239 ± 0.02
134 | CTATATGC | 0.159 ± 0.037
135 | ACCAGGTA | -0.11 ± 0.012
136 | GAAAAGGC | 0.308 ± 0.013
137 | CACTGTGC | -0.123 ± 0.011
138 | AACATTAC | 0.169 ± 0.003
139 | ACACATAG | -0.0161 ± 0.023
140 | AATGTGGG | 0.246 ± 0.00061
141 | GTTTAGGA | -0.13 ± 0.036
142 | ATACAGCG | -0.089 ± 0.017
143 | AGGGGTTG | 0.258 ± 0.045
144 | CACGTGAA | 0.392 ± 0.022
145 | CTCTCTCC | -0.18 ± 0.14
146 | ATTACTTG | 0.18 ± 0.017
147 | GAGTCAAA | -0.0157 ± 0.11
148 | CTAATATA | 0.1721 ± 0.00093
149 | ATGTTTTA | 0.0882 ± 0.015
150 | ATCTACTG | 0.0117 ± 0.033

Row | Sequence | PBM 8-mer E-score
151 | CATGAACA | -0.0306 ± 0.058
152 | CCACTATA | 0.183 ± 0.0029
153 | CATAATGA | 0.1647 ± 0.0015
154 | CCCATTCC | -0.0919 ± 0.059
155 | AACGTGCA | 0.149 ± 0.025
156 | AAGGCCGC | -0.0467 ± 0.032
157 | CCAAACGA | -0.105 ± 0.068
158 | ACATGGGA | 0.162 ± 0.035
159 | CTTATATA | 0.166 ± 0.073
160 | CGGGCCCG | -0.0343 ± 0.1
161 | AGGGTGGG | 0.245 ± 0.073
162 | CATCACAC | 0.118 ± 0.035
163 | ACACAATG | 0.122 ± 0.025
164 | AAATTATC | 0.199 ± 0.084
165 | CATGTTGA | 0.244 ± 0.023
166 | ATGGGATA | 0.179 ± 0.02
167 | ATACCAGA | 0.118 ± 0.019
168 | CACGCGAA | 0.0343 ± 0.011
169 | CTATGATA | 0.0216 ± 0.058
170 | CCCTGGGA | -0.29 ± 0.01
171 | CATGTTAG | 0.111 ± 0.049
172 | TATCCCCA | 0.239 ± 0.014
